MITF inh: blocks human microphthalmia-associated transcription factor | O75030 | AlphaScreen MITF homodimerization, bead proximity signal | inhibition, % at 2.6 µM | 650,000 tested, 0.91% active | AID 1259374; in the data active = inhibition above about 50%
TEAD-YAP block: TEAD-YAP interaction inhibition. inhibition, % at 9.12 µM. AID 1259422. HEK-TIYL cells, TEAD-Gal4/YAP UAS-luciferase luminescence. 640,000 tested, 1.4% active; in the data active = inhibition above about 32%
FBW7 act: human FBW7 E3 ligase activation, primary screen | Q969H0 | AlphaScreen FBW7–phospho-cyclin E peptide binding, activator screen | normalized activity (activation), % at 26.1 µM | 650,000 tested, 0.13% active; in the data active = normalized activity above about 1.9%;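 note: purified mutant Fbw7 with reduced substrate affinity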
Target sequence (Q969H0 whole entry, looked up): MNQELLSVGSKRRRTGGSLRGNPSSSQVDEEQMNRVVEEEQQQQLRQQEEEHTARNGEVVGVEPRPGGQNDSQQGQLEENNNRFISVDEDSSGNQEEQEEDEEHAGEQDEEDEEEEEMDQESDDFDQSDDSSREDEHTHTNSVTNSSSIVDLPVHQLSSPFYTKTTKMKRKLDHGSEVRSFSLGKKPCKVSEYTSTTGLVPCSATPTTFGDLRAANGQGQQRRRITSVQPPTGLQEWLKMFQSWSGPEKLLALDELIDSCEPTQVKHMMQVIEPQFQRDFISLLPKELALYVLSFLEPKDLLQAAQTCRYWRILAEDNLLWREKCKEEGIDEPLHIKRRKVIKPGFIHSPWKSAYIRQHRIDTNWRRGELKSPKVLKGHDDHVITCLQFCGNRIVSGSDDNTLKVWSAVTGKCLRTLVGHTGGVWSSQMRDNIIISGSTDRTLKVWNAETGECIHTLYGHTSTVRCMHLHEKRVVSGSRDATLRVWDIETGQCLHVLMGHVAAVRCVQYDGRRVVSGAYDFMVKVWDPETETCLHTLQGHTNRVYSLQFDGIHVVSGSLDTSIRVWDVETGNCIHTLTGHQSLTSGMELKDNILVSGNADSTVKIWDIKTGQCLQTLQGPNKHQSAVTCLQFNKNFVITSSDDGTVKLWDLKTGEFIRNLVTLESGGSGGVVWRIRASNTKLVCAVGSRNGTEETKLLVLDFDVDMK
GPR151 activ: activates the human receptor GPR151; activation, % at 11.2 µM; PathHunter beta-arrestin GPR151 cells, luminescence; 650,000 tested, 1% active; AID 1508602; in the data active = activation above about 4.9%
MITF confirm: human MITF inhibition, confirmation. AID 1259372. AlphaScreen MITF homodimerization, biotin/His-MITF beads. inhibition, % at 2.6 µM. 4,700 tested, 16% active. shares compounds with MITF inh;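 active = inhibition above a cutoff derived from the DMSO control wells, cut at about 28% in these data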;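 note: inhibitors lower the bead chemiluminescence by keeping MITF from dimerizing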
AS interf ctr: optically interferes with AlphaScreen signal | 4,700 tested, 7.6% active | inhibition, % at 2.6 µM | LysRS AlphaScreen counterscreen, signal interference, triplicate | shares compounds with MITF inh;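 active = inhibition above a cutoff derived from the DMSO control wells, cut at about 30% in these data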
Hits are given with their value; – = inactive; · = no result given. Compounds with a hit are over-represented: about 3.4% of the library has one in this group of screens.

SMILES	MITF inh	TEAD-YAP block	FBW7 act	GPR151 activ	MITF confirm	AS interf ctr
CN(C)C(CNCC(=O)NC(=O)Nc1ccc2c(c1)OCCO2)c1ccccc1 (stereo unspecified)	79	55	–	–	–	–
N#Cc1ccccc1NC(=O)c1ccc(S(=O)(=O)N2CCCC2)cc1	–	–	–	–	·	·
Cc1oc2c(c1C(=O)O)C(=O)c1ccccc1C2=O	–	–	–	–	·	·
O=C(NO)c1nc[nH]c1C(=O)NO	98.4	–	–	–	98.9	100.6
COc1ccc(C2NC(C(=O)O)C3C(=O)N(c4ccc(F)cc4)C(=O)C23)c(OC)c1 (stereo unspecified)	–	–	–	–	·	·
O=C(CNCCN1CCOCC1)Nc1ccc2c(c1)OCO2	87	–	–	–	–	–
CCOc1ccccc1OCCN1CCCC1	75	–	–	–	–	–
COc1ccc(OC)c(CN2CCN(Cc3ccccc3F)CC2)c1	77.1	–	–	–	–	–
Clc1cccc(CN2CCN(C3CCCCC3)CC2)c1	74	–	–	–	–	–
CCS(=O)(=O)N1CCN(Cc2cc(OC)c(OC)c(OC)c2)CC1	52	–	–	–	–	–
Cc1ccc(Cn2nnc3c(=O)[nH]c(C4CCN(C(=O)C(F)(F)F)CC4)nc32)cc1	75	–	–	–	–	–
COc1cc(CN2CCC(N3CCN(C)CC3)CC2)cc(OC)c1OC	87	–	–	–	–	–
Clc1ccc(OCCCn2cncn2)cc1Cl	63	–	–	–	–	–
CC1CN(CCOc2ccc(F)cc2)CC(C)O1 (stereo unspecified)	53	–	–	–	–	–
S=c1n(-c2ccccc2)cnn1CN1CCCCC1	–	–	–	–	·	·
CCOC(=O)C1CCCCN1Cc1ccc(OC)c(C)c1OC (stereo unspecified)	–	–	–	–	·	·
COc1ccc(-c2ncn(-c3ccc(Nc4ncc5ccc(-c6cnn(C)c6)cc5n4)cc3)n2)cn1	55	–	–	–	–	–
O=C(CC1C(=O)NCCN1C/C=C/c1ccccc1)NCCCc1cccnc1 (stereo unspecified)	64	–	–	–	–	–
COc1ccccc1CN1CCC2(CCC(CNC(=O)CSc3ccccc3)O2)CC1 (stereo unspecified)	–	–	–	–	·	·
CCOc1cc(C(=O)N2CCc3cc(OC)c(OC)cc3C2COc2ccc(OC)cc2)cc(OCC)c1OCC (stereo unspecified)	–	–	–	–	·	·
Cc1nc2n(C)c3ccccc3n2c1C(=O)NN	95.4	54.1	–	–	–	–
CCc1ccc(C(=O)NCCCNc2nc3cc4c(cc3cc2C#N)OCO4)cc1	–	–	–	–	·	·
COc1cc(C)ccc1OCCN1CCNCC1	–	–	–	–	·	·
CNS(=O)(=O)c1ccccc1C(=O)NNC1=NS(=O)(=O)c2ccccc21	–	–	–	–	·	·
Cc1nc2ccccc2n1CC(O)COc1ccc2ccccc2c1 (stereo unspecified)	–	–	–	–	·	·
SMILES	MITF inh	TEAD-YAP block	FBW7 act	GPR151 activ	MITF confirm	AS interf ctr
COc1ccc(C2C(C#N)=C(N)OC3=C2C(=O)CC(C)(C)C3)c2ccccc12 (stereo unspecified)	70	–	–	–	–	–
Cc1ccc(S(=O)(=O)N2CCN(Cc3ccccc3C(F)(F)F)CC2)cc1	67	–	–	–	–	–
O=C(CCCn1c(=O)c2cccn2c2ccccc21)NC1CCN(Cc2ccccc2)CC1	–	–	–	–	·	·
Cc1ccc(C(=O)Nc2ccc(Br)cn2)cc1[N+](=O)[O-]	–	–	–	–	·	·
Cc1nc2c(nnn2Cc2ccccc2)c(=O)n1C	–	–	–	–	·	·
COc1cc2nc(CN3CCCC3c3nccs3)nc(N)c2cc1OC (stereo unspecified)	64.4	–	–	–	61.1	99.2
CNC(=O)COc1ccc(Nc2nnc(-c3ccc(C)c(S(=O)(=O)NC(C)C)c3)c3ccccc23)cc1	–	–	–	–	·	·
COc1cccc(C(=O)N2CCN(C3CCN(Cc4ccccc4)CC3)CC2)c1	54.4	–	–	–	–	–
CCc1nc(C)ccc1OCc1nc2ccncc2[nH]1	58	–	–	–	–	–
CCOc1ccc(Nc2nc(-c3ccccc3)c(C(=O)Nc3cccc(OC)c3)s2)cc1	–	–	–	–	·	·
Cc1ccc(Cl)cc1NC(=O)CN(c1ccc(Cl)cc1)S(C)(=O)=O	–	–	–	–	·	·
Cc1c(C(=O)Nc2c(F)cccc2F)sc2ncnc(N(C)c3ccccc3)c12	–	–	–	–	·	·
O=C(c1ccncc1)N1CCN(Cc2ccccc2Br)CC1	61.5	–	–	–	–	–
S=c1nc2ccccc2c2[nH]c3ccccc3n12	56.2	–	–	–	–	–
O=[N+]([O-])c1ccc(CSCCc2ccccn2)cc1	70.0	–	–	–	–	–
CCOc1ccc(S(=O)(=O)Nc2ccc(-c3cn4ccccc4n3)cc2)cc1	–	–	–	–	·	·
COc1cccc2cc(-c3csc(Nc4cccc(F)c4)n3)c(=O)oc12	55	–	–	–	–	–
CCOCCCNC(=O)c1ccc2nc(N3CCC(C)CC3)sc2c1	–	–	–	–	·	·
Cc1ccc(C(=O)Nc2ccc3nc(SCC(=O)Nc4ccc(Br)cc4)sc3c2)cc1	–	–	–	–	·	·
CC(NCCN1CCOCC1)C(=O)Nc1ccccc1 (stereo unspecified)	98	–	–	–	–	–
CCOC(=O)c1nnn(CC(=O)Nc2ccc(OC)c(OC)c2)c1C(=O)OCC	–	–	–	–	·	·
CC(=O)c1cccc(NC(=O)C(C)N(c2ccc(Cl)cc2)S(C)(=O)=O)c1 (stereo unspecified)	–	–	–	–	·	·
O=C(CCc1ccccc1)NC(=S)Nc1ccc2c(c1)C(=O)OC2	80	–	–	–	–	–
O=C(NCc1ccccc1)c1ccc(OCc2ccccc2)cc1	–	–	–	–	·	·
CCC(C)NCCCOc1cccc(Br)c1 (stereo unspecified)	79.7	–	–	–	–	–
SMILES	MITF inh	TEAD-YAP block	FBW7 act	GPR151 activ	MITF confirm	AS interf ctr
O=C(/C=C/c1ccc2c(c1)OCO2)Nc1ccc(I)cc1	–	–	–	–	·	·
Cc1cc(OCC(=O)Nc2ncn[nH]2)ccc1Br	–	–	–	–	·	·
Cc1ccc(S(=O)(=O)N2CCN(CC(=O)Nc3cc(Cl)ccc3C)CC2)cc1C	53	–	–	–	–	–
CC(C)CC(=O)N1CCN(Cc2cccc(C(F)(F)F)c2)CC1	56	–	–	–	–	–
CCN(CC)C(=O)C1CCCN(c2ncc(C)c(NCc3cccnc3)n2)C1 (stereo unspecified)	–	–	–	–	·	·
CC1CCN(S(=O)(=O)c2cc(C(=O)Nc3ccc(Oc4ccccc4)cc3)ccc2F)CC1	–	–	–	–	·	·
Cc1ccc(C)c(Nc2nc(NCc3ccco3)nc3nccnc23)c1	–	–	–	–	·	·
O=C(NCCc1nc(-c2ccccc2)cs1)C1(c2ccccc2)CC1	–	–	–	–	·	·
Cc1ccc(CN2CCC(C(=O)NC(C)C)CC2)cc1	65	–	–	–	–	–
Cc1ccc(CN2CCN(Cc3ccc(OCCO)cc3)CC2CCO)cc1 (stereo unspecified)	–	–	–	–	·	·
CC(=O)Oc1cccc2ccc(/C=C/c3cc4c(cc3Cl)OCO4)nc12	–	–	–	–	·	·
